Measured values: PubChem BioAssay (NCI)
This is part of a sample that, as a whole, favours compounds with a hit. Of some 83,000 tested, about 20% had one in any assay.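 How to read the values: 0–100, growth inhibition (40 = 60% inhibited); 0, no net growth; -100 to 0, cell death (-40 = 40% of starting cells died; -100 = all dead).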 A number with no mark means an inactive call. The source made the active and inactive calls. How the source made its calls: active means growth percent below 10; inactive means the rest.

What was measured:
Experiment in all cases: NCI-60 one-dose screen, 48 h (100 = growth as untreated, 0 = no growth, -100 = all killed)
Settings in all cases: 10 µM unless noted
SK-MEL-2 melanoma = test system: SK-MEL-2 melanoma
EKVX NSCLC = test system: EKVX NSCLC
SN12C renal = test system: SN12C renal
UO-31 renal = test system: UO-31 renal
TK-10 renal = test system: TK-10 renal
ACHN renal = test system: ACHN renal
A498 renal = test system: A498 renal
CCRF-CEM leukemia = test system: CCRF-CEM leukemia
MOLT-4 leukemia = test system: MOLT-4 leukemia
SR leukemia = test system: SR leukemia
RPMI-8226 leukemia = test system: RPMI-8226 leukemia
OVCAR-8 ovarian = test system: OVCAR-8 ovarian
OVCAR-5 ovarian = test system: OVCAR-5 ovarian
OVCAR-4 ovarian = test system: OVCAR-4 ovarian
SK-OV-3 ovarian = test system: SK-OV-3 ovarian
IGROV1 ovarian = test system: IGROV1 ovarian
OVCAR-3 ovarian = test system: OVCAR-3 ovarian
HS 578T breast = test system: HS 578T breast
NCI/ADR-RES ovarian = test system: NCI/ADR-RES ovarian
T-47D breast = test system: T-47D breast

| SMILES | growth (SK-MEL-2 melanoma) | growth (EKVX NSCLC) | growth (SN12C renal) | growth (UO-31 renal) | growth (TK-10 renal) | growth (ACHN renal) | growth (A498 renal) | growth (CCRF-CEM leukemia) | growth (MOLT-4 leukemia) | growth (SR leukemia) | growth (RPMI-8226 leukemia) | growth (OVCAR-8 ovarian) | growth (OVCAR-5 ovarian) | growth (OVCAR-4 ovarian) | growth (SK-OV-3 ovarian) | growth (IGROV1 ovarian) | growth (OVCAR-3 ovarian) | growth (HS 578T breast) | growth (NCI/ADR-RES ovarian) | growth (T-47D breast) |
| --- | --- | --- | --- | --- | --- | --- | --- | --- | --- | --- | --- | --- | --- | --- | --- | --- | --- | --- | --- | --- |
| Nc1n[nH]c2cccc(C#Cc3cccc(NC(=O)c4cc(N5CCOCC5)cc(C(F)(F)F)c4)c3)c12 | 0.377% (active) | 59.9% | 57.6% | 17.5% | 36.5% | 25.3% | -5.08% (active) | 44.2% | 30.4% | 43.5% | 40.5% | 45.5% | 42.4% | 51.5% | 35.1% | 9.97% (active) | 67.3% | 40.5% | 47% | 28.3% |
| CN1CCN(CC#CCOC(=O)CNC(=O)[C@]23CCC(C)(C)C[C@H]2C2=CC[C@@H]4[C@@]5(C)CC[C@H](O)C(C)(C)[C@@H]5CC[C@@]4(C)[C@]2(C)CC3)CC1 | 95.4% | 89.1% | 82.2% | 63% | 109% | 92.5% | 69.4% | 85.6% | 70.7% | 7.96% (active) | 76.8% | 81.3% | 101% | 105% | 86.2% | 90.4% | 94.6% | 95.5% | 87.6% | 75.5% |
| COc1ccccc1C(=O)/C=C/c1cc2cccc(OC)c2[nH]c1=O | 20% | 7.34% (active) | -0.142% (active) | -48.6% (active) | 3.12% (active) | 4% (active) | -15% (active) | -4.86% (active) | 7.38% (active) | -1.87% (active) | -14.5% (active) | -5.37% (active) | 13.1% | 15.4% | 16.3% | 2.88% (active) | -9.01% (active) | 39.3% | 3.01% (active) | 11.3% |
| CC(C)CSc1nc(Nc2ccccc2)c(C#N)c(-c2ccc(F)cc2)n1 | 78.8% | 23.2% | -26% (active) | -3.98% (active) | -22.9% (active) | -43.2% (active) | -0.717% (active) | 31.1% | 65.5% | -11.1% (active) | 21.6% | 29.4% | 40.8% | -81.3% (active) | 46.8% | 1.71% (active) | -33.2% (active) | 14.6% | 41.1% | 29.1% |
| O=C1CC(c2ccc(O)c(O)c2)Oc2cc(O)c([C@@H]3O[C@H](CO)[C@@H](O)[C@H](O)[C@H]3O)c(O)c21 (stereo not given in full) | 104% | 99.5% | 98.7% | 103% | 106% | 102% | 108% | 97.3% | 100% | 98.6% | 99.3% | 101% | 98.7% | 101% | 103% | 109% | 104% | 105% | 110% | 95.8% |
| COc1ccc2nc3nc4ccc[nH]c4cc3c2c1 | 108% | 67.6% | 89.7% | 61.5% | 82.2% | 76% | 94.4% | 97.5% | 93.6% | 43.6% | 82.9% | 96.6% | 115% | 92.2% | 89% | 69.6% | 91.8% | 92.5% | 96.1% | 38.3% |
| C#CCN1C(=O)c2ccccc2N(CC#C)C12CCN(Cc1cn(CC(=O)Nc3ccccc3C(N)=O)nn1)CC2 | 98.8% | 78.6% | 88.9% | 59.3% | 82.8% | 92.5% | 75.8% | 84.3% | 83.2% | 64.6% | 82.2% | 100% | 89.2% | 89% | 106% | 82.4% | 84.4% | 91.8% | 80.5% | 77% |
